From PubChem BioAssay
This is a sample that favours compounds with a hit; in the whole collection about 11% have one here.
NS1 inh: influenza NS1 inhibition; Potency, µM (doses to about 46.1 µM), for the others: top-dose activity, positive = more growth; 0.4% of 270,000 active; calls by dose curve; also: actives are rising curves; nearly all actives have a fitted effect of over 50% in size
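A cell-based growth assay was used: compounds that relieve NS1-induced slow growth of budding yeast raise OD600. Assay medium was yeast nitrogen base with ammonium sulphate and -URA supplement, pH 6.0, with 2% galactose.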
VACV Venus inh: inhibitors of vaccinia virus (Venus reporter) | AID 720580 | 0.46% of 330,000 active | Vaccinia virus Venus reporter expression, fluorescence | Potency, µM (highest dose often 36.5 µM), for the others: top-dose activity change, negative = inhibition, most hits filed as inhibitors; calls by dose curve; tested in A549 cells; also: % is scaled to controls: 0 for no effect and ±100 for the full control effect; nearly all actives have a fitted effect of over 30% in size
HCV inhibitor: inhibitors of hepatitis C virus infection | Huh7.5.1 HCVcc-Cre infection, luciferase reporter, 44 h | Potency, µM (titrated, usually from 41.8 µM), for inactives: top-dose activity change, negative = inhibition, usual class: inhibitors | 3.4% of 340,000 active; also: % is scaled to controls: 0 for no effect and ±100 for the full control effect
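Cells (1,000/well) were plated 4 h before compound, then infected with HCVcc-Cre virus (~0.5 moi). After 44 h further culture, infection was read as luciferase luminescence following a 15 min substrate incubation at room temperature.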
Pf growth 96h: P. falciparum growth inhibition at 96 hours. P. falciparum luciferase reporter growth, 96 h. Potency, µM (highest dose often 28.7 µM), for inactives: top-dose activity change, negative = inhibition, actives largely listed as inhibitors. 6.9% of 320,000 active. AID 504834; also: % is scaled to controls: 0 for no effect and ±100 for the full control effect
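Readout is luminescence from an integrated firefly luciferase in P. falciparum. Red cells, 2% hematocrit and 0.05% parasitemia final, were cultured with compound through two parasite generations (96 hours) at 37 C, 5% CO2.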
Pf growth 48h: inhibits P. falciparum growth in the first generation, 48 h. Potency, µM (doses to about 28.7 µM), for the others: top-dose activity change, negative = inhibition, most hits filed as inhibitors. AID 504832. P. falciparum luciferase growth in erythrocytes, 48 h. 5.9% of 310,000 active; also: % is scaled to controls: 0 for no effect and ±100 for the full control effect
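Firefly luciferase activity from engineered P. falciparum reports growth; inhibitors lower the luminescent signal. Cultures contained 2% hematocrit erythrocytes at 0.1% final parasitemia.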
Vaccinia mCherry: inhibitors of vaccinia virus infection (mCherry reporter signal). Potency, µM (top dose mostly 36.5 µM), for the others: top-dose activity change, negative = inhibition, usual class: inhibitors. 0.63% of 310,000 active. Vaccinia virus mCherry reporter infection, fluorescence; calls by dose curve; tested in A549 cells; also: % is scaled to controls: 0 for no effect and ±100 for the full control effect; nearly all actives have a fitted effect of over 35% in size
Numbers without * were called inactive. Unless noted, calls follow the shape of the dose curve; as a rule, active = well fitted inhibition curve with a large enough effect; inconclusive = small, poorly fitted or top-dose-only effect, or another doubt; inactive = no such curve, though single readings can be large or run the other way. Potency is read from the fitted curve at half-maximal effect.

Screening O=C(c1cccnc1)N1CCc2ccccc21 returned NS1 inh 5%, HCV inhibitor 10%, Pf growth 96h -10% and Pf growth 48h -6%.
`CCOC(=O)NC(=O)CSc1ccc(S(=O)(=O)N(C)C2CCCCC2)cn1` gave HCV inhibitor 10%, Pf growth 96h 13µM* and Pf growth 48h 6.6µM*.
`CC(C)(C)NC(=O)/C=C/c1cccc(C(F)(F)F)c1` gave NS1 inh -9%, VACV Venus inh -4%, HCV inhibitor 10%, Pf growth 96h -12%, Pf growth 48h 11% and Vaccinia mCherry -7%.
For Cc1cc(=O)[nH]c2c1c(=O)[nH]n2C1CC(C)N(C)CC1C (configuration not stated) the results were NS1 inh 1%, VACV Venus inh -7%, HCV inhibitor 17%, Pf growth 96h -29%, Pf growth 48h inconclusive and Vaccinia mCherry -12%.
`Cc1cc(C)cc(OCC(=O)N2N=C(C(F)(F)F)CC2(O)C(C)(C)C)c1` (configuration not stated) gave NS1 inh -15%, VACV Venus inh inconclusive, HCV inhibitor -5%, Pf growth 96h inconclusive, Pf growth 48h inconclusive and Vaccinia mCherry inconclusive.
For Cc1ccc(C)c(/C=C/C(=O)c2ccccc(=O)c2O)c1 the results were NS1 inh -35%, VACV Venus inh inconclusive, HCV inhibitor inconclusive, Pf growth 96h 1.5µM*, Pf growth 48h 4.1µM* and Vaccinia mCherry 14µM*.
Screening CCCC1(c2ccccc2)NC(=O)NC1=O (configuration not stated) returned NS1 inh -10%, VACV Venus inh 13%, HCV inhibitor 10%, Pf growth 96h 23%, Pf growth 48h 5% and Vaccinia mCherry -18%.
`CN(C)c1ccc(C(CNC(=O)c2ccccc2F)c2c[nH]c3ccccc23)cc1` (configuration not stated) gave NS1 inh 16%, HCV inhibitor -11%, Pf growth 96h inconclusive and Pf growth 48h inconclusive.
Screening Nc1ccc(C(=O)N2CCCC2)cc1 returned NS1 inh 2%, HCV inhibitor -6%, Pf growth 96h -15% and Pf growth 48h 17%.
Screening CCCC(C(=O)NC(C)(C)C)N(C(=O)c1snc(C(N)=O)c1N)c1ccc2c(c1)OCCO2 (configuration not stated) returned VACV Venus inh -11%, HCV inhibitor inconclusive, Pf growth 96h inconclusive, Pf growth 48h 45% and Vaccinia mCherry -14%.
Screening Cc1ccccc1Cn1c(-c2cncs2)nc2ccccc21 returned NS1 inh -84%, VACV Venus inh -17%, HCV inhibitor -7%, Pf growth 96h 14%, Pf growth 48h 1.5µM* and Vaccinia mCherry -13%.
Screening CC(Sc1ccccc1)C(=O)NCCc1ccccc1 (configuration not stated) returned NS1 inh -6%, HCV inhibitor 9%, Pf growth 96h 9.3µM* and Pf growth 48h 15%.
Cn1nc(C(=O)NCc2ccccc2CN2CCCC2)c2ccccc2c1=O was read as VACV Venus inh -3%, HCV inhibitor inconclusive, Pf growth 96h 15µM*, Pf growth 48h inconclusive and Vaccinia mCherry -11%.
For COc1ccc(Nc2nc3cc(Cl)c(Cl)cc3n3cnnc23)cc1Cl the results were VACV Venus inh -6% and Vaccinia mCherry -14%.
`CCCCN(C(=O)c1ccc(S(=O)(=O)N(C)C)cc1)c1nc2ccccc2s1` gave NS1 inh 10%, VACV Venus inh -8%, HCV inhibitor 29%, Pf growth 96h 1.9µM*, Pf growth 48h inconclusive and Vaccinia mCherry inactive.
O=C(O)c1ccc(S(=O)(=O)N(Cc2ccc(F)cc2)C2CCCCC2)cc1 was read as NS1 inh -8%, HCV inhibitor 6%, Pf growth 96h 12µM* and Pf growth 48h -12%.
Screening CCOC(=O)Cn1c(CN(Cc2ccccc2)Cc2ccccc2)nc2c1c(=O)n(C)c(=O)n2C returned HCV inhibitor inconclusive, Pf growth 96h inconclusive and Pf growth 48h 5.9µM*.
Cc1cc(C)c2c(NC(=O)CCl)nn(C)c2n1 was read as VACV Venus inh inconclusive, HCV inhibitor inconclusive, Pf growth 96h 1.9µM*, Pf growth 48h 3.7µM* and Vaccinia mCherry 4.5µM*.
CCOc1ccc(N(CC(=O)N2CC=C(c3ccccc3)CC2)S(=O)(=O)c2c(C)noc2C)cc1 was read as NS1 inh -30%, VACV Venus inh -11%, HCV inhibitor 20%, Pf growth 96h 35% and Vaccinia mCherry 31%.
`CN(CC(=O)Nc1ccc(C#N)cc1)Cc1ccc(Cl)cc1` gave NS1 inh -15%, VACV Venus inh -24%, HCV inhibitor -19%, Pf growth 96h inconclusive, Pf growth 48h -27% and Vaccinia mCherry -22%.
For CCOc1c(C)cc(S(=O)(=O)NCc2ccccn2)c(C)c1C the results were NS1 inh -4%, VACV Venus inh -9%, HCV inhibitor 0%, Pf growth 96h 8%, Pf growth 48h 22% and Vaccinia mCherry -18%.
For C1CCCC(N2CCNCC2)CC1 the results were NS1 inh 5%, VACV Venus inh -8%, HCV inhibitor 12%, Pf growth 96h 2.9µM*, Pf growth 48h 16% and Vaccinia mCherry -17%.
Screening COc1cccc(NC(=S)/C(=C(\[O-])c2cc(C)n(-c3ccccc3F)c2C)[n+]2ccc(N(C)C)cc2)c1 returned NS1 inh 10%, HCV inhibitor inconclusive, Pf growth 96h 4.1µM* and Pf growth 48h inconclusive.
For Cc1oc(-c2ccccc2)[n+]([O-])c1C the results were NS1 inh -7%, VACV Venus inh 6%, HCV inhibitor 22%, Pf growth 96h -27%, Pf growth 48h 9% and Vaccinia mCherry 0%.
`CCN(CC)C(=O)c1ccc(S(=O)(=O)Cc2ccc(C)cc2)c([N+](=O)[O-])c1` gave NS1 inh -9%, HCV inhibitor 7%, Pf growth 96h 28% and Pf growth 48h inconclusive.
Screening O=C1C=C(N2CCOCC2)c2ccccc2C1=O returned NS1 inh -4%, VACV Venus inh 11µM*, HCV inhibitor inconclusive, Pf growth 96h 19%, Pf growth 48h inconclusive and Vaccinia mCherry inconclusive.
Screening O=C(CN(C1CCCCC1)S(=O)(=O)c1ccc(Br)cc1)NCc1cccnc1 returned NS1 inh -3%, VACV Venus inh 0%, HCV inhibitor 25%, Pf growth 96h 29%, Pf growth 48h -29% and Vaccinia mCherry -16%.
